D2 ag-1: agonists of human D2 dopamine receptor (beta-arrestin) | P14416 | DiscoveRx PathHunter D2 beta-arrestin, luminescence, 90 min; 100% = 57 uM dopamine signal | activation, % (test concentration not listed) | hit rate 0.084% among 360,000 | AID 624465; in the data active means activation above about 40%; inconclusive means between about 15% and that limit
Target sequence (P14416 whole entry, looked up): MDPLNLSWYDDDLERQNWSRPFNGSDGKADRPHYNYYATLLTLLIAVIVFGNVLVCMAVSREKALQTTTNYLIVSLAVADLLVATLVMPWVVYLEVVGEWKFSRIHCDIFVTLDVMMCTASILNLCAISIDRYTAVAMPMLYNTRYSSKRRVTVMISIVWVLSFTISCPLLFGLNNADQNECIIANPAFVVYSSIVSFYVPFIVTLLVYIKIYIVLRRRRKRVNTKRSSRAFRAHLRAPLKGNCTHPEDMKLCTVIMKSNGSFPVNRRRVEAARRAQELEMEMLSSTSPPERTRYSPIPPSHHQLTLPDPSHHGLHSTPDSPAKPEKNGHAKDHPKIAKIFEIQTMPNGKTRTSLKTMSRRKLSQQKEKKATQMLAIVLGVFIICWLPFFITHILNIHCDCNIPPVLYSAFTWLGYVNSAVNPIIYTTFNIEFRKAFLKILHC
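Agonist mode: compounds alone added to overnight-plated D2 PathHunter cells for 90 min at 37 C, with 57 uM final dopamine (EC100) defining full response. Beta-arrestin recruitment detected by chemiluminescent reagent, read after 1 h at ambient temperature.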
D2 PAM-1: human D2 receptor positive allosteric modulation | DiscoveRx D2 beta-arrestin cells, luminescence, 90 min; 100% = 57 uM dopamine signal | potentiation, % (test concentration not listed) | AID 624464 | hit rate 0.23% among 360,000; in the data active means potentiation above about 50%; inconclusive means mostly about 30% to 49%
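PathHunter D2 cells, attached overnight at 37 deg C, received compound in DMSO plus dopamine at EC20 (50 nM final) for 90 min at 37 deg C. Beta-arrestin recruitment was read as luminescence after 1 h with detection reagent at ambient temperature.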
D2 PAM-2: D2 dopamine receptor (human) potentiation; P14416; HEK293 T-REx D2, calcium flux, EC20 dopamine potentiation; potentiation, % at 10 µM; hit rate 0.34% among 340,000; AID 485347;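 active means potentiation over 3 SD above the plate norm, cut at about 30% in these data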; further: 0% is about no effect
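Potentiation of an EC20 dopamine calcium response measured kinetically over 180 s, after a preceding 180 s compound-only read flagging agonists. Cells: inducible Hek293 Trex D2 line, 4000/well, cultured overnight at 30 C before dye loading.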
D2 antagonist: antagonizes the human D2 dopamine receptor; P14416; HEK293 TREx D2 cells, calcium flux, dopamine EC80; inhibition, % at 10 µM; hit rate 2% among 340,000; AID 485344; in the data active means inhibition above about 30%; inactive means below that, where a call was filed; further: 0% is about no effect
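Dopamine at EC80 is the agonist stimulus; test compounds precede it by 180 s. Calcium flux read kinetically in a force-coupled, inducible HEK293 T-REx D2 cell line.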
D2 ag-2: D2 dopamine receptor (human) agonism. HEK293 T-REx D2 cells, calcium flux agonist mode. activation, % at 2 µM. hit rate 0.53% among 340,000. AID 485358. P14416;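 active means activation over 3 SD above normal in the single-dose calcium agonist read, cut at about 30% in these data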; further: 0% is about no effect
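Agonism scored from kinetic calcium signal (1 read/sec, 180 s) following compound pin transfer, after a 10 s baseline. Cells: HEK293 Trex line expressing inducible D2 receptor coupled to calcium, dye-loaded after overnight culture at 30 C.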
An asterisk follows results filed as active; ? = inconclusive; nt = no result given. Compounds with a hit are over-represented: about 2.4% of the library has one in this group of screens.

SMILES	D2 ag-1	D2 PAM-1	D2 PAM-2	D2 antagonist	D2 ag-2
COCC(=O)N(Cc1cc2ccc(C)c(C)c2n2nnnc12)C1CCCC1	1	-3	37*	8	0
Cc1ccc(NC(=O)Cn2ncn3c(cc4ccccc43)c2=O)cc1C	nt	nt	5	nt	0
COc1ccc(Cl)cc1NC(=O)[C@H]1O[C@@H]2OC(C)(C)O[C@@H]2[C@H]2OC(C)(C)O[C@H]21	nt	nt	4	nt	0
COc1ccc(CNC(=O)Cn2ncc3c4ccccc4n(Cc4cccc(Cl)c4)c3c2=O)cc1	nt	nt	-4	nt	0
Cc1ccc(CNC(=O)c2cc(C3CC3)nc3c2cnn3C(C)C)cc1	2	-43	-37	39*	-1
O=C(NCc1ccccc1)C(=O)Nc1nc(C23CC4CC(CC(C4)C2)C3)cs1	-4	-23	2	32*	0
CCOC(=O)c1cc(C)[nH]c(=O)c1C#N	-1	62*	7	-17	0
CCc1ccccc1OCCCCN1CCCC1	-6	-38	-18	46*	2
CC1CCN(C(=O)c2cc(-c3ccc(Br)cc3)on2)CC1	nt	nt	-4	nt	-1
CCc1nc(SC)ncc1C(=O)N1CCN(c2cc(C)ccc2C)CC1	nt	nt	3	nt	nt
Cc1ccc(OCC(=O)Nc2ccc3nc(SCC(=O)N(C)c4ccccc4)sc3c2)cc1	nt	nt	-27	nt	2
CCN(CC)CCOC(=O)c1ccc(NC(=O)c2cc3cc(OC)ccc3oc2=O)cc1	nt	nt	2	nt	-1
CN(C)CCCn1c(SCC(=O)Nc2sc3c(c2C#N)CCCC3)nnc1-c1ccncc1	0	-15	-4	39*	0
O=C(c1cc2ccccc2o1)N1CCOCC1	-3	-16	-13	2	0
O=C(Cn1c(=O)n(Cc2ccco2)c(=O)c2ccc(C(=O)NC3CCCC3)cc21)Nc1ccc(F)cc1	nt	nt	-6	nt	0
CCCCn1c(SCC(=O)c2ccc(OCC)cc2)nc2cc(S(N)(=O)=O)ccc21	-1	-4	14	45*	0
Cc1cc(S(=O)(=O)N2CC(=O)N(CCc3ccccc3)C(=O)C2)ccc1F	-3	-3	31*	-2	0
Cc1c(NS(=O)(=O)c2ccc(NCCN3CCOCC3)c([N+](=O)[O-])c2)c(=O)n(-c2ccccc2)n1C	3	-9	31*	6	-1
CCc1cc(C(=O)Cc2cnn(-c3ccccc3)c2)c(O)cc1O	0	2	4	-12	0
Fc1ccc(N2CCN(c3nnnn3-c3ccccc3)CC2)cc1	0	-11	-17	50*	-1
Cc1ccccc1NC(=O)c1ccno1	0	-1	14	32*	0
CC(C)(C)C1CCC(C(=O)Nc2ccc(N3CCOCC3)cc2N2CCOCC2)CC1 (stereo not given)	-4	-5	-14	31*	0
Cc1ccc(NS(=O)(=O)c2ccc3c(c2)C(=O)c2ccccc2C3=O)c(C)c1	5	81*	3	0	0
O=C(COc1ccccc1[N+](=O)[O-])N/N=C/c1ccc(O)cc1	13	72*	13	4	0
O=C(CS(=O)(=O)c1ccc(F)cc1)NCc1ccccc1	-6	0	0	34*	1
SMILES	D2 ag-1	D2 PAM-1	D2 PAM-2	D2 antagonist	D2 ag-2
CC1CCN(S(=O)(=O)c2ccc(NC(=O)CN3CCN(C)CC3)cc2)CC1	0	-3	8	12	0
COCCN(C(=O)C1=COCCO1)c1c(N)n(Cc2ccccc2)c(=O)[nH]c1=O	0	-8	1	6	-1
CCOC(=O)c1cc(-c2ccccc2)n(CCC(=O)NCCc2ccccc2)c1C	nt	nt	20	nt	-1
O=C(OCc1nc2ccccc2s1)c1ccc(Br)s1	-2	2	3	32*	1
Cc1cc(C)c(NC(=O)CSc2n[nH]c(-c3ccccc3Cl)n2)c(C)c1	nt	nt	18	nt	0
COc1ccc(-c2cc(C)no2)cc1S(=O)(=O)Nc1c(C)cc(C)cc1C	nt	nt	11	nt	0

Screening data deposited in PubChem by National Center for Advancing Translational Sciences (NCATS).
